From PubChem BioAssay (NCI)
Compounds without any hit were thinned out: in the full panel of roughly 79,000, 15% have a hit. No stated cut-off is given here; in the data, active means growth inhibition above about 70%; inactive means the rest.

How the values were obtained:
[1] = NCI Yeast Anticancer Drug Screen. Data for the rad50 strain (AID 155);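 further: 0% = growth of vehicle-only cultures of the same strain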; conditions: S. cerevisiae rad50 strain growth inhibition; at 50.0 µM; stronger effect = higher value
Summary of the method: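 Readout: growth inhibition relative to vehicle-treated cultures. Compound exposure was carried out in a genetically defined yeast strain deficient in DNA damage repair.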

[2] = NCI Yeast Anticancer Drug Screen. Data for the mec2-1 strain (AID 157); conditions: S. cerevisiae mec2-1 strain, at 50.0 µM, stronger effect = higher value
Summary of the method: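 Test agents were screened against the mec2-1 yeast strain, with defined DNA repair or cell cycle alteration. Growth was scored as inhibition against vehicle-only controls.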

[3] = NCI Yeast Anticancer Drug Screen. Data for the sgs1 mgt1 strain (AID 161);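 further: 0% = growth of cultures given vehicle only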; conditions: S. cerevisiae sgs1 mgt1 strain, at 50.0 µM, stronger effect = higher value
Summary of the method: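 Mutant yeast exposed to compound; growth scored against vehicle-only wells.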

[4] = NCI Yeast Anticancer Drug Screen. Data for the cln2 rad14 strain (AID 165);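 further: 0% = growth equal to vehicle treated cultures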; conditions: S. cerevisiae cln2 rad14 strain, at 50.0 µM, stronger effect = higher value
Summary of the method: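 Growth of compound-exposed yeast (cln2 rad14 genotype) measured and expressed as inhibition relative to vehicle.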

[5] = NCI Yeast Anticancer Drug Screen. Data for the bub3 strain (AID 167); conditions: S. cerevisiae bub3 mutant strain, at 50.0 µM, stronger effect = higher value
Summary of the method: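 Readout: yeast growth inhibition, expressed relative to vehicle-only wells. The test organism is a mutant strain from a panel with lesions in DNA repair or checkpoint genes.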

[6] = NCI Yeast Anticancer Drug Screen. Data for the mlh1 rad18 strain (AID 175); conditions: S. cerevisiae mlh1 rad18 strain growth inhibition; at 50.0 µM; stronger effect = higher value
Summary of the method: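 In this whole-cell yeast screen, a strain with altered DNA damage repair is challenged with compound, and its growth is measured against matched vehicle-treated controls.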

Measured: growth inhibition

COc1cc(/C=C/C(=O)c2ccccc2O)cc(OC)c1OC
inactive: [1] -1% | [2] -17.1% | [3] 16.4% | [4] -6.35% | [5] -9.15% | [6] 13.8%

COC1=NO[C@@H]2C=CO[C@H]12
inactive: [1] -8.2% | [2] -13.2% | [3] -5.05% | [4] -18.4% | [5] 8.35% | [6] 9.95%

O=[N+]([O-])c1ccc(CS(=O)(=O)c2cccs2)o1
inactive: [1] 39% | [2] 12.8% | [3] 19.1% | [4] -6.25% | [5] 19.5% | [6] 16.6%

O=c1[nH]c2ccccc2nc1/C=C(\O)c1ccc([N+](=O)[O-])cc1
inactive: [1] 1.55% | [2] -10.6% | [3] -21.6% | [4] 25.7% | [5] -22.4% | [6] 1.6%

Oc1ccc(-c2ccc(O)cc2O)c(O)c1
inactive: [1] -1.45% | [2] -20.9% | [3] -1.85% | [4] 7.45% | [5] 0.35% | [6] 14.2%

Cc1ccc(C(=O)c2cc3c([nH]c4ccccc43)c(C)c2C(=O)O)cc1
inactive: [1] 15.8% | [2] -9.55% | [3] -5.1% | [4] 28.6% | [5] 21.5% | [6] 21.1%

O=C(OCc1ccccc1)C1(N2CN(C3(C(=O)OCc4ccccc4)CCCC3)CN(C3(C(=O)OCc4ccccc4)CCCC3)C2)CCCC1
inactive: [1] -8.05% | [2] -5.7% | [3] 2.25% | [4] 16.9% | [5] 13.5% | [6] 2.15%

Cn1ncc2c(NCc3ccccc3)ncnc21
inactive: [1] 13.2% | [2] 3.15% | [3] 23.1% | [4] -44% | [5] 2.7% | [6] 0.5%

COc1cc(C2c3cc4c(cc3C(OC(=O)C[n+]3ccccc3)C3COC(=O)C23)OCO4)cc(OC)c1OC (stereo unspecified)
inactive: [1] 28.7% | [2] -9.15% | [3] 1.7% | [4] -4.75% | [5] 18.8% | [6] 16.5%

O=C1CN(c2ccccc2)CC(=O)N2Cc3ccccc3CN12
inactive: [1] -4.05% | [2] 1.2% | [3] 9.8% | [4] 17.1% | [5] 16.7% | [6] 14.7%

COC1=CC(=O)C=C(C)C1=O
inactive: [1] 19.4% | [2] -11.9% | [3] -8.1% | [4] 29.7% | [5] 4% | [6] 2%

COC(=O)c1nc(=S)[nH]c(C(=O)OC)c1C(=O)/C=C/c1ccccc1
inactive: [1] 0.1% | [2] -1.7% | [3] 8.05% | [4] -14.2% | [5] -1.75% | [6] 11.8%

Nc1ccc(C(=O)NN2C(=O)C(Cl)C2c2ccc(O)cc2)cc1 (stereo unspecified)
inactive: [1] -1.75% | [2] -1.45% | [3] -17.2% | [4] -3.05% | [5] 4.8% | [6] -25.6%

CC(=O)C1=C(c2ccccc2)N(C2OC(CO)C(O)C(O)C2O)C(S)=C(C#N)C1c1ccc(Cl)cc1 (stereo unspecified)
inactive: [1] 42.9% | [2] 23.9% | [3] 10.1% | [4] 29.2% | [5] 25.1% | [6] 49%

O=S1(=O)OCOS(=O)(=O)OCO1
inactive: [1] -24.9% | [2] -28.6% | [3] -14.2% | [4] -4.8% | [5] -13.8% | [6] -19.9%

CCCCC(O)(c1ccccc1)c1ccccc1CN(C)C (stereo unspecified)
inactive: [1] 1.7% | [2] -3% | [3] -0.65% | [4] 6.15% | [5] -2.05% | [6] -4.8%

O=C1/C(=C/c2ccccc2)CN(C(=O)/C=C/c2ccccc2)C/C1=C\c1ccccc1
inactive: [1] -23.6% | [2] -19.8% | [3] -52% | [4] -8.15% | [5] -11.6% | [6] -33.2%

CCC(c1ccc(OCc2ccccc2)cc1)c1cc2c(cc1OCCO)OCO2 (stereo unspecified)
inactive: [1] 23.7% | [2] 57% | [3] -3% | [4] 0.9% | [5] 39.7% | [6] 57%

CCCC(=O)Nc1ccccc1OC
inactive: [1] 12.8% | [2] 12.7% | [3] 9.2% | [4] 11.9% | [5] 24.4% | [6] -0.75%

COc1cc(OC)c2cnc(Cl)cc2c1
inactive: [1] 15.4% | [2] -9.1% | [3] -5.35% | [4] -41.4% | [5] -2.85% | [6] 6.6%

CN(CCN(C)C(=O)CCOS(C)(=O)=O)C(=O)CCOS(C)(=O)=O
inactive: [1] -3.95% | [2] -3.05% | [3] -18.4% | [4] 0% | [5] -25.6% | [6] -51.5%

O=C1CC2C3CC4(OCCO4)C4C3CC2C14 (stereo unspecified)
inactive: [1] 8.25% | [2] 2.45% | [3] 3% | [4] 8.65% | [5] 2.1% | [6] 5.8%

Cc1c(C)c2cc(Br)ccc2[nH]c1=O
inactive: [1] 18.9% | [2] -6.2% | [3] -10.2% | [4] 6.45% | [5] 6.7% | [6] 2.45%

Cc1ccc(N2C(=O)CNC2=O)cc1
inactive: [1] -10.3% | [2] -5% | [3] -7.8% | [4] -27.2% | [5] 1.2% | [6] -6.45%

OC1c2ccccc2-c2ccc(Cl)cc21 (stereo unspecified)
inactive: [1] 23.8% | [2] 14.2% | [3] -7.15% | [4] -32.2% | [5] 4.15% | [6] 14.9%

CCOC(=O)C1(C(=O)OCC)CCC(C(OC)OC)C(CC(=O)OC)C1 (stereo unspecified)
inactive: [1] -2.45% | [2] -15.7% | [3] -5.2% | [4] -6.5% | [5] 26.4% | [6] 16.4%

COC(=O)N/N=C/c1oc(-c2cccc([N+](=O)[O-])c2)c(-c2cccc([N+](=O)[O-])c2)c1[N+](=O)[O-]
inactive: [1] 19.4% | [2] 30.1% | [3] 16.5% | [4] 22.6% | [5] 21% | [6] 22.6%

Cc1c(CCOC=O)c(=O)[nH]c2nncn12
inactive: [1] -15.5% | [2] -29.6% | [3] -18.3% | [4] 16.9% | [5] -9.65% | [6] 2.65%

Cc1ccc(S(=O)(=O)CCN2CCCC2)cc1
inactive: [1] -3.85% | [2] -14.7% | [3] -5.6% | [4] -47.2% | [5] 7.95% | [6] -9.55%

CC(C)(C)C(=O)Nc1c(Cl)c(C2CC2)nn1-c1ccccc1
inactive: [1] 7.55% | [2] -0.55% | [3] 24.7% | [4] 11.3% | [5] 22.4% | [6] 19.4%

Brc1ccc(N=N/C(=N/Nc2ccccc2)c2ccc(/C=N/Nc3ccccc3)cc2)cc1
inactive: [1] 45.8% | [2] 24.4% | [3] 14.6% | [4] 29.2% | [5] 15% | [6] 34.4%

O/N=C(/CC(O)(c1ccccc1)c1ccccc1)c1ccccc1
inactive: [1] 22.6% | [2] -6.8% | [3] 7.8% | [4] -15.4% | [5] -17.9% | [6] 27.4%

CC(C#N)N(C)c1c([N+](=O)[O-])c(=O)n(C)c(=O)n1C (stereo unspecified)
inactive: [1] -5.85% | [2] -13.3% | [3] -5.4% | [4] -14.9% | [5] -2.7% | [6] -20.7%

CCc1c(C(=O)OC)c(C(=O)OC)c(-c2ccc(C)cc2)n1CCn1c(CC)c(C(=O)OC)c(C(=O)OC)c1-c1ccc(C)cc1
inactive: [1] -0.55% | [2] 0.3% | [3] -26.1% | [4] -0.6% | [5] -3.15% | [6] 17.9%

CCCCCCCCCCC1OCC(C)(C)CO1
inactive: [1] 10.3% | [2] -12.2% | [3] 17.4% | [4] -7.5% | [5] 1.65% | [6] 11.4%

CCOC(=O)/C(C#N)=C/c1cc(Br)c(O)c(OC)c1
inactive: [1] -12.3% | [2] -22% | [3] 25.4% | [4] -0.8% | [5] 6.25% | [6] 10.8%

C(=N\OCCc1ccccc1)/c1ccccn1
inactive: [1] -14.7% | [2] -33.1% | [3] -8.95% | [4] -25.3% | [5] 9.7% | [6] 4%

O=C(O)Cc1[nH]c(=O)[nH]c(=O)c1CCl
inactive: [1] -27.9% | [2] -7.75% | [3] -10.1% | [4] -1.3% | [5] -19.2% | [6] -18.1%

O=C(/C=C/c1ccc([N+](=O)[O-])cc1)NN=C(c1ccccc1)c1ccccc1
inactive: [1] -20.4% | [2] -16.4% | [3] -12.3% | [4] -7.1% | [5] -9.5% | [6] -0.15%

O=C(CC(C(=O)c1ccsc1)c1cccs1)c1cccs1 (stereo unspecified)
inactive: [1] 50.9% | [2] 14.2% | [3] 57.3% | [4] 36.4% | [5] 59.6% | [6] 33.8%

CCOC(=O)c1ccc(NCc2ccc3oc(=O)c(-c4ccccc4)nc3c2)cc1
inactive: [1] -14.7% | [2] -16.6% | [3] -12.8% | [4] 22.2% | [5] -17.7% | [6] -17.4%
